HTR5A ag ctr: HTR5A agonism, opioid heterodimer counter-screen; activation, % at 9.3 µM; 340,000 compounds, 0.61% hits; HTR5A agonist assay, luminescence, cell-based; P47898; in the data active means activation mostly above about 9.5%, no sharp cut-off; inactive means mostly below about 7.6%;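 further: 0% = cells with vehicle only and 100% = reference agonist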
OPRM1-OPRD1 ag: OPRM1-OPRD1 heterodimerization agonism. cells, luminescence. activation, % at 9.3 µM. 340,000 compounds, 0.3% hits. AID 504326; in the data active means activation above about 18%;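 further: 0% = vehicle-treated cells and 100% = reference agonist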
Target sequence (P35372 whole entry, looked up): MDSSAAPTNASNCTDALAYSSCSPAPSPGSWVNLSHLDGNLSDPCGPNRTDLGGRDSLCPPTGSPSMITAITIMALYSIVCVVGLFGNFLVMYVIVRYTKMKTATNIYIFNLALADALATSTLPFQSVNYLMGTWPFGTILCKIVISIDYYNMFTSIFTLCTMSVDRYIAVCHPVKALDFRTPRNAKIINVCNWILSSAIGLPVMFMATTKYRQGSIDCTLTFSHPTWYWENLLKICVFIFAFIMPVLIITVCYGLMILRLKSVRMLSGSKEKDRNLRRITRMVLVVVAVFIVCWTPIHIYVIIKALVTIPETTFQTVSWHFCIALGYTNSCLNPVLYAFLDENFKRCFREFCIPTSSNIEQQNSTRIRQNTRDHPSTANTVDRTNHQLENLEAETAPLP
Target sequence (P41143 whole entry, looked up): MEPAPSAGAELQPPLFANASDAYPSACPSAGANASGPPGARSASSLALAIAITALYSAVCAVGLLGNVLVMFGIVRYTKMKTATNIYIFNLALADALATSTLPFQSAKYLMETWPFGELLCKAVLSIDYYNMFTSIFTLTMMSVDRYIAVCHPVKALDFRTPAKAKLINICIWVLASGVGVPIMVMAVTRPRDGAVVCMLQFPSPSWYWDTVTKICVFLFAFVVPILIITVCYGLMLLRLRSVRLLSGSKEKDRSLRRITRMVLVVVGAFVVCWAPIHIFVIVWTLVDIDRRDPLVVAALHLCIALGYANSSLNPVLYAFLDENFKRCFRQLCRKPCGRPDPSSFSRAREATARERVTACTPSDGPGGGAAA
HTR5A inv ag: counter-screen for OPRM1-OPRD1 inverse agonists: human HTR5A inverse agonism. HTR5A cell line, luminescence. inhibition, % at 9.3 µM. 340,000 compounds, 0.083% hits. AID 504634; in the data active means inhibition mostly above about 23%, no sharp cut-off; inactive means mostly below about 18%;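 further: 0% = cells with DMSO and 100% = no-cell wells with DMSO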
OPRM1-OPRD1 inv: inverse agonists of human mu-delta opioid receptor heterodimerization; P35372+P41143; cell-based MOR-DOR heterodimer luminescence, inverse agonism; inhibition, % at 9.3 µM; 340,000 compounds, 0.21% hits; AID 504357; in the data active means inhibition above about 22%, passing the limit was not always enough;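 further: 0% = cells with DMSO and 100% = wells without cells with DMSO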
OPRM1-D1 inv cf: OPRM1-OPRD1 heterodimer inverse agonism, confirmation | inhibition, % at 9.3 µM | cells expressing OPRM1/OPRD1 heterodimer, luminescence | 580 compounds, 20% hits | shares compounds with OPRM1-OPRD1 inv; in the data active means inhibition above about 32%;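 further: 0% = cells with DMSO and 100% = wells lacking cells with DMSO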
HTR5A inv ctr2: HTR5A inverse agonism, opioid heterodimer counter-screen; shares compounds with OPRM1-OPRD1 inv; HTR5A-expressing cells, luminescence; inhibition, % at 9.3 µM; 580 tested, under 10 active; call rule not given here;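 further: 0% = cells with DMSO and 100% = no-cell wells with DMSO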
* hit, by the source's call; i = inactive; · = no result shown. Most compounds without a hit are left out; they make up all but 1.1% or so of the library.

SMILES	HTR5A ag ctr	OPRM1-OPRD1 ag	HTR5A inv ag	OPRM1-OPRD1 inv	OPRM1-D1 inv cf	HTR5A inv ctr2
O=C1Nc2ccccc2C1=Nc1ccccc1-c1ccccc1	-7	-14	28	62*	-219	-20
Cc1cccc(N=C2C(=O)Nc3c(Cl)cccc32)c1	3	-12	-10	56*	27	7
CCCCCCC[C@@H](C/C=C/CCC(=O)N(C)C/C(=C/Cl)C/C(=C\C(=O)N1CC(OC)=CC1=O)OC)OC	0	-8	-1	39*	-22	-120
COc1cccc(-n2nc(C(N)=O)c(O)cc2=O)c1	2	-2	-5	14	·	·
CC(C)CN1CCN(C(=O)CCc2nnc(Cc3c[nH]c4ccccc34)o2)[C@@H](C)C1=O	-1	-3	5	17	·	·
O=C(ONC1=NCCCCC1)c1c(F)cccc1F	5	3	-27	-16	·	·
OCC1OC(Oc2c[nH]c3ccccc23)C(O)C(O)C1O (configuration not stated)	1	-11	-3	58*	-5	20
Cc1ccccc1OCC(=O)Nc1nnc(COc2ccccc2)s1	0	11	1	-59	·	·
Cc1ccc(N/N=C/c2c(O)cc(C)oc2=O)cc1	-1	-9	2	46*	44*	-6
NC(=S)c1cnn2c(-c3cccc(C(F)(F)F)c3)ccnc12	2	5	-7	-22	·	·
Cc1cc(C(=O)NNC(=O)c2ccc(Cl)cc2)c2ccccc2n1	-3	-1	9	5	·	·
CCn1nc(C(=O)N2CCc3ccccc32)c2ccccc2c1=O	5	0	-3	0	·	·
O=C(CCN1C(=O)C2C3CC(C(Br)C3Br)C2C1=O)OCC(=O)c1cccc([N+](=O)[O-])c1 (configuration not stated)	1	-3	18	21*	38*	15
COc1ccc(Cl)c2sc(N(CCN(C)C)C(=O)C3=COCCO3)nc12	-2	-1	5	7	·	·
CCN1C(=O)C(O)(C2COC(C)(C)CC2=O)c2cc(Br)ccc21 (configuration not stated)	1	-9	-2	56*	-16	3
CN(C)/C=C1/N=C(c2ccccc2)OC1=O	2	-1	-6	3	·	·
Cc1ccc(S(=O)(=O)Nc2ccc3nc(C)sc3c2)cc1	-1	0	6	-2	·	·
O=C1C(Cl)=C(N2CCOCC2)C(=O)N1c1cccc(Cl)c1	2	0	30	-1	·	·
COc1ccc2c(c1)C(=O)C(=O)N2CC1COc2ccccc2O1 (configuration not stated)	-5	-8	18	38*	22	-2
CC1CCCC(C)N1C(=O)COC(=O)C12CC3CC(CC(Cl)(C3)C1)C2 (configuration not stated)	-3	3	13	-17	·	·
Cn1ccnc1Sc1cc(NCCCO)c([N+](=O)[O-])c2nonc12	-6	-7	27	37*	4	-2
CCCCNCCS(=O)(=O)NCc1ccc(OC)cc1	4	0	-16	-1	·	·
CCc1cccc(NC(=O)C2CCCN(S(=O)(=O)c3cccnc3)C2)c1 (configuration not stated)	-1	-4	6	23	·	·
CCCN(CCC)c1nc(-c2ccccn2)nc2ccccc12	-1	-9	3	39*	-159	-19
Cc1ccccc1OCCN1C(=O)C(=O)c2cccc(C)c21	2	-9	-10	58*	-224	-55
SMILES	HTR5A ag ctr	OPRM1-OPRD1 ag	HTR5A inv ag	OPRM1-OPRD1 inv	OPRM1-D1 inv cf	HTR5A inv ctr2
CCOc1cc(N2CCOCC2)c(OCC)cc1NC(=O)c1c(C)noc1C	0	4	-1	-20	·	·
CCOC(=O)C(OC(=O)c1sc(=S)n(C)c1C)C(C)=O (configuration not stated)	-1	-7	4	39*	22	18
CC(=O)OCC1(C)CN(c2ccccc2)N(C(=O)c2ccc(C(C)(C)C)cc2)C1=O (configuration not stated)	-6	-3	3	23*	-6	-232
NC(=O)c1ccccc1NCC(=O)c1ccc(Cl)cc1	-1	-8	4	46*	i	-7
Cc1cc(C)cc(OCC(=O)NNC(=S)NC(=O)C2CC2)c1	-4	-7	9	39*	-237	-14
COc1ccc(C(=O)Nc2nnc(S(=O)(=O)N3CCOCC3)s2)cc1	2	-3	8	13	·	·
O=C(NCCOc1ccc(F)cc1)C1CCC(=O)N(CC2CCCCC2)C1 (configuration not stated)	8	-3	12	17	·	·
CNC(=S)NNC(=O)c1sc2cc(C(F)(F)F)cnc2c1-c1ccccn1	-7	-6	18	31*	4	4
CC(Cc1ccccc1)N1CCCC1=O (configuration not stated)	1	-3	-2	15	·	·
COC(=O)CCC/C=C1/SCC(NC(=O)c2ccccc2)C1=O (configuration not stated)	-1	-6	-15	33*	-372	-49
O=C(NCc1ccccc1)c1nc(S(=O)(=O)Cc2ccccc2)ncc1Cl	-8	-6	25	35*	8	4
Cc1ccc2c(c1)C(=O)C(=O)N2CC(=O)OC(C)C	-9	-10	23	55*	10	-1
O=C(CN1CCCC1c1cccs1)N1CCN(S(=O)(=O)c2cccc(F)c2)CC1 (configuration not stated)	-5	-3	12	11	·	·
CC1(C)CN(c2ccccc2)N(C(=O)c2ccc(C#N)cc2)C1=O	-2	-10	-4	51*	25	-7
Cc1nn(CCC(=O)NNC(=S)Nc2ccccc2)c(C)c1Br	1	-6	23	30*	-156	-10
Cc1cccc(C)c1N=C1C(=O)Nc2ccccc21	-7	-9	28	46*	-26	-3
COc1cccc(NC(=O)COC(=O)COc2cccc3c2OC(C)(C)C3)c1	1	2	-10	-10	·	·
CCOc1ccc2nc(SCC(=O)N(CCOC)c3c(N)n(Cc4ccccc4)c(=O)[nH]c3=O)[nH]c2c1	-5	-1	13	6	·	·
CC(NC(=S)NC1CCC(C(C)(C)C)CC1)c1ccccc1 (configuration not stated)	2	7	-9	-39	·	·
O=C(NNc1ccc(Cl)cc1)c1sccc1Cl	-5	-9	10	47*	1	13
Cc1ccc(C(=O)COC(=O)CCN2C(=O)C3C4CCC(C4)C3C2=O)cc1[N+](=O)[O-] (configuration not stated)	-6	-10	21	55*	48*	21
COc1cc(C=NNc2nc3c([nH]2)c(=O)n(C)c(=O)n3C)ccc1O	-2	-7	10	35*	15	-1

Compound activity from PubChem BioAssay.
